The campaign covered roughly 350,000 compounds. About 31,000 (8.9%) were called active. Roughly 15% stayed inconclusive and do not appear here. The full list was thinned out, with actives kept by preference. Unmarked numbers belong to inactive results. Calls follow the shape of the dose curve; as a rule, active = well fitted inhibition curve with a large enough effect; inconclusive = small, poorly fitted or top-dose-only effect; inactive = no such curve, though single readings can be large or run the other way.
Target: Histone-lysine N-methyltransferase EHMT2 (Homo sapiens) (UniProt Q96KQ7)
Assay: qHTS Assay for Inhibitors of Histone Lysine Methyltransferase G9a; also: nearly all actives have a fitted effect of over 75% in size
Details: G9a H3K9 monomethylation, AlphaScreen, 2 h; series mostly up to 102 µM; activity, negative = inhibition: at the top concentration
Text: Methylated lysines, on the N-terminal tails of histone proteins serve as epigenetic markers to recruit factors that can then modify local chromatin structure to lead to functional consequences. G9a and other members of the SUV39 family of the SET domain-containing superfamily of histone lysine methyltransferases (HMT) have been identified to specifically methylate Lys9 of histone H3 (H3K9). G9a catalyzes the mono- and di-methylation of H3K9 in mammalian euchromatic regions, where the resulting H3K9me2 is indicative of transcriptional repression. […] The inhibition of G9a will result in transcriptional activation and work synergistically with DNA methyltransferase and histone deacetylase inhibitors, to kill cancer cells. This qHTS assay for identification of G9a inhibitors is a chemiluminescence based AlphaScreen (PerkinElmer). Methylation of biotinylated-histone peptide is measured through specific antibody-based detection, in conjunction with streptavidin-coated donor and anti-IgG antibody-coated acceptor beads. The method is particularly well suited for detection of inhibitors acting by the desired histone peptide competitive mechanism and is applicable to testing other HMTs. Although AlphaScreen has significant advantages with its utility in a variety of epigenetic target assays, the primary screening data provided in this deposition should be used with caution due to the prevalence of screening artifacts. An AlphaScreen counterscreen is highly recommended to be run against any putative actives to eliminate non specific artifacts. Alternatively, one can use other AlphaScreen assays in PubChem to filter out promiscuous hits. Quinn et al. A chemiluminescence-based method for identification of histone lysine methyltransferase inhibitors. Mol Biosyst 6(5): 782-8. 2010. PMID: 20567762 [2] Baell,Holloway. New substructure filters for removal of pan assay interference compounds (PAINS) from screening libraries and for their exclusion in bioassays. J Med Chem. 53(7):2719-40. 2010. PMID: 20131845 NIH Molecular Libraries Probe Production Network [MLPCN] NIH Chemical Genomics Center [NCGC] Structural Genomics Consortium (SGC) NIH Grant: 5U54 MH084681-02
To each well of a 1,536w plate, 2ul of HMT enzyme (final 20nM) were added, using a nanoliter dispenser. The G9a- and GLP-inhibitor BIX-01294 (CID: 25150857) are used as an intraplate control, with a 16-point titration in duplicate. A Kalypsys pin-tool transferred 23nl of library compound solution in DMSO to each well. Following a 15 min incubation of enzyme with compounds at room temperature, 1ul mixture of b-H3K9 peptide substrate (final 500nM) and SAM cofactor (final 20uM) were added. Reactions were allowed to proceed at room temperature for 2 hours. Methylated b-H3K9 peptide product was detected with 0.5 ug/mL rabbit polyclonal anti-monomethyl histone H3K9 antibody (Abcam Inc., Cambridge, MA) and 20 ug/mL each streptavidin-coated donor and anti-rabbit IgG acceptor AlphaScreen beads. Antibody and beads were added in a 1ul dispense, for a final volume of 4ul, and plates were incubated, protected from the light, for 10 min at room temperature. Microplates were then read on an EnVision multilabel plate reader using the 1,536 plate HTS AlphaScreen aperture (excitation time 80 ms, measurement time 240 ms).
% is scaled to controls: 0 for no effect and ±100 for the full control effect; potency is read from the fitted curve at half-maximal effect.

Histone-lysine N-methyltransferase EHMT2 (Homo sapiens), sequence (Q96KQ7 913-1193 limits assumed): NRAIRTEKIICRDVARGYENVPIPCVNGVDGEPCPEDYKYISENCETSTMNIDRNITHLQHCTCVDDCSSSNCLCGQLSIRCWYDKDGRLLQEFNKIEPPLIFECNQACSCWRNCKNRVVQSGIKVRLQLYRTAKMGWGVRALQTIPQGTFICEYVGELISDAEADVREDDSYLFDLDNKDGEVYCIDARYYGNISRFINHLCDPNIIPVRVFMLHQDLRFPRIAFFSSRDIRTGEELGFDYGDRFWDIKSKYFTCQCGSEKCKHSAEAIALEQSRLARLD

Structure (SMILES)	activity, negative = inhibition	Potency
Cc1cc(-c2n[nH]c(=S)n2-c2ccc(C)c(C)c2)no1		2.51 µM (active)
CCOC(=O)C(O)(c1ccc(N)c(OC)c1)C(F)(F)F (stereo unspecified)	-7.69% [at 2.33 µM]	
O=C(Nc1cccc(OC(=O)N2CCCCC2)c1)N1CCOCC1	47.6%	
CCCCCCCCCCCCn1ccc(=N)cc1	-31.1%	
COc1ccc(Br)cc1CNCCc1cccc(Cl)c1		20 µM (active)
COC(=O)C1=C(c2cccc(OCc3ccccc3)c2)C[C@@H]2CC[C@H]1N2C(=O)NCc1ccc(Br)cc1	-5.98% [at 0.501 µM]	
O=C(Nc1ccc(Cl)cc1C(=O)c1ccccc1)c1cc(Cl)cc(Cl)c1	-10.5% [at 59 µM]	
COC(=O)C1=C(c2ccc(F)cc2OCc2ccccc2)C[C@@H]2CC[C@H]1N2C(=O)NCc1ccc(Cl)cc1	8.03% [at 2.33 µM]	
CCC(=NCCc1ccccc1)c1c(O)n(C2CCCCC2)c(=O)[nH]c1=O	-19.9% [at 59 µM]	
CCN1CCN(c2nc3c(c(=O)[nH]2)CCC3)CC1	-48.7%	
O=C(c1cc2nc(-c3ccccc3)cc(-c3ccccc3)n2n1)N1CCC2(CC1)OCCO2	17.4% [at 12.7 µM]	
COc1c(O)ccc2c1-c1c3c(cc4c1C(C2)N(C)CC4)OCO3 (stereo unspecified)		39.8 µM (active)
COc1ccc(C2NCc3ccc4c(c3-n3cccc32)OCO4)cc1OC (stereo unspecified)	0.908% [at 12.7 µM]	
COC(=O)c1ccc2[se]c(CC3CCCCC3)c(I)c2c1	-2.16% [at 59 µM]	
Fc1ccc(N2CCN(Cc3ccc4c(c3)OCO4)CC2)cc1		8.91 µM (active)
Cc1ccc(Cn2nnnc2CN2CCC(n3nnc4ccccc43)CC2)cc1		50.1 µM (active)
COc1ccc(-n2c(-c3ccccc3)nc3ccccc3c2=O)cc1	-4.54%	
O=C(COc1ccc2ccccc2c1)N1CCN(Cc2ccncc2)CC1		6.31 µM (active)
CCOc1cc(N2CCOCC2)c(OCC)cc1NC(=O)C1=NN(c2cccc(C)c2)C(=O)CC1		11.2 µM (active)
c1ccc(N2CC[C@@]3(CCCNC3)C2)nc1	-39.9% [at 12.7 µM]	
CCCCCn1c(=O)c(C(=O)NCc2ccccn2)c(O)c2ccccc21	106% [at 59 µM]	
Cc1ccc(P(=S)(c2ccc(C)o2)N2CCOCC2)o1	-35.9% [at 12.7 µM]	
COc1ccc(CCn2c(O)c(C=NCCCn3ccnc3)c(=O)[nH]c2=O)cc1OC	21%	

Structure (SMILES)	activity, negative = inhibition	Potency
O=C(CN1CCCCC1)Nc1ccc(Br)cc1C(=O)c1ccccc1Cl	8.1%	
CCN(CC)CCOC(=O)c1cc2cc(COC)ccc2o1		17.8 µM (active)
CN(C)S(=O)(=O)c1cc(C(=O)N2CCC(C(=O)O)(c3ccccc3)CC2)ccc1Cl	8.28%	
CCOC(=O)C(NS(=O)(=O)c1ccc(C)cc1)(C(F)(F)F)P(=O)(OCC(C)C)OCC(C)C (stereo unspecified)		7.08 µM (active)
COc1ccc(CCn2c(O)c(C=NC3CC3)c(=O)[nH]c2=O)cc1OC	2.41% [at 59 µM]	
CC(C)N(CC#CCC1(O)c2ccccc2-c2ccccc21)C(C)C	-6.71% [at 59 µM]	
CCN1CCN(Cc2cc(OC)c3c(c2)OCO3)CC1	3.35%	
Clc1cccc(Cl)c1Cl	8.54% [at 0.501 µM]	
CC1=C(C(=O)Nc2ccccc2)S(=O)(=O)CCO1	2.61%	
CCc1ccc(OCC(=O)N2CCN(CC(=O)Nc3ccccc3Cl)CC2)cc1	-1.72% [at 2.33 µM]	
CN(c1ccccc1)c1ccc([N+](=O)[O-])c2nonc12		15.8 µM (active)
OCC#CC[N+]1(CC#Cc2ccccc2)CCCC1	15.5%	
CCc1nnc(NS(=O)(=O)c2ccc(N=Cc3c(O)n(-c4ccccc4)c(=O)[nH]c3=O)cc2)s1	-36.3%	
CCc1cccc2c(C#N)cn(CC(=O)N3CCOCC3)c12	15.5% [at 12.7 µM]	
O=C(N/N=C/c1c(O)n(C2CC2)c(=S)[nH]c1=O)c1ccccc1Cl	21.3%	
Cc1ccc(-n2c(/C=C/c3cccc(C(F)(F)F)c3)nc3ccccc3c2=O)cc1	-5.19% [at 59 µM]	
CN(C)/C=C(\C=[N+](C)C)c1[nH]ncc1[N+](=O)[O-]	-35.8%	
CC(Cc1ccccc1)NCCC(c1ccccc1)c1ccccc1 (stereo unspecified)	-1.18% [at 59 µM]	
COc1ccc(-c2nc(CS(=O)CC(=O)N3CCC4(CC3)OCCO4)c(C)o2)cc1 (stereo unspecified)	-4.28% [at 12.7 µM]	
CCOc1ccc(-c2cc(C)[n+](CCN(CC)CC)c(-c3ccc(OCC)cc3)c2)cc1	9.19% [at 59 µM]	
COc1ccc(-n2c(O)c(C(C)=Nc3ccc4c(c3)CCC4)c(=O)[nH]c2=O)cc1	inactive	
Cc1cc(C(=O)OCC(=O)Nc2c(F)cccc2F)c(C)n1C1CC1	2.06%	
OC(Cn1c2ccccc2c2ccccc21)C[n+]1ccccc1 (stereo unspecified)	18.9%	
